Experimental data published in PubChem BioAssay (NCI).
About 83,000 compounds went through this panel and 20% of them were active in at least one assay; those are over-represented in the sample as a whole.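 The test compound was applied at a single concentration to cells in 96-well plates for 48 hours, and percent growth was recorded.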 Unmarked numbers belong to inactive results. Calls of active or inactive are those of the source. How the source made its calls: active means growth percent below 10; inactive means the rest.

These molecules were tested on HL-60(TB) leukemia (assay: NCI-60 one-dose screen, 48 h (100 = growth as untreated, 0 = no growth, -100 = all killed)). Conditions: 10 µM unless noted.

Row | SMILES | growth
1 | N=C(N)c1ccc(S(N)(=O)=O)cc1 | 94.9%
2 | CC1=C2[C@@H](CC1)[C@]1(C)O[C@@](c3ccccc3)(C[C@H]1OC(=O)CO)[C@H]2OC(=O)/C=C/c1ccccc1 | 88.5%
3 | COc1cccc(-c2cnco2)c1OCc1c(C)c(COc2c(OC)cccc2-c2cnco2)c(C)c(COc2c(OC)cccc2-c2cnco2)c1C | 76.4%
4 | CC(=O)c1nc2ccccc2n1CCN1CCN(C)CC1 | 8.01% (active)
5 | CC1CCC(C(C)(C)[N+](C)(C)C)CC1 (stereo unspecified) | 104%
6 | c1ccc2[nH]c(-c3ccc(-c4nccc5c4[nH]c4ccccc45)cc3)nc2c1 | -42.1% (active)
7 | O=C1OC(Oc2ccc(Br)cc2)(c2ccccc2)c2ccccc21 (stereo unspecified) | 120%
8 | S=c1[nH]c(=S)c2c(-c3ccccc3)c(-c3ccccc3)oc2[nH]1 | 94.9%
9 | CC1CCC2C(C)(C)C3CC12CC1OC13C (stereo unspecified) | 125%
10 | CO[C@H](C(=O)[C@@H](O)[C@@H](C)O)[C@@H]1Cc2cc3cc(O[C@H]4C[C@@H](O[C@H]5C[C@@H](O)[C@H](O)C(C)O5)[C@H](O)C(C)O4)c(C)c(O)c3c(O)c2C(=O)[C@H]1O[C@H]1C[C@@H](O[C@H]2C[C@@H](O[C@H]3C[C@](C)(O)C(=O)C(C)O3)[C@@H](O)C(C)O2)[C@H](O)C(C)O1 (stereo partly specified) | 2.34% (active)
11 | CC1=CN2C(=NC3=C(CCCC/C3=C\c3ccccc3)C2c2ccccc2)S1 (stereo unspecified) | 102%
12 | COc1cc(-c2nn(-c3ccc(NC(=O)Nc4ccc(Cl)c(C(F)(F)F)c4)cc3)cc2-c2ccncc2)ccc1Cl | 1.53% (active)
13 | C=C(c1ccc(OC)c(/C=C/C(=O)c2ccc3c(c2)OCO3)c1)c1cc(OC)c(OC)c(OC)c1 | 10.3%
14 | Nc1nnc(CSc2nnc3n(Cc4ccccc4)c(=O)c4c5c(sc4n23)CCCC5)s1 | 76.9%
15 | CCOC(=O)c1ccc(N2C(=O)C(Cl)(c3ccccc3)C2c2ccco2)cc1 (stereo unspecified) | 66%
16 | NNc1ncnc2cccc(Cl)c12 | 99.9%
17 | O=C(Nc1cccc([N+](=O)[O-])c1)c1cc2ccccc2cc1O | -54.1% (active)
18 | c1ccc2c(NCCCN3CCN(CCCNc4c5ccccc5nc5ccccc45)CC3)c3ccccc3nc2c1 | -23.8% [100 µM] (active)

Row | SMILES | growth
19 | Nc1ccc2c3c(cccc13)-c1ccccc1-2 | 4.53% (active)
20 | COC(=O)c1cc(=O)nc(N/N=C/c2ccc(C)cc2)s1 | 105%
21 | COc1ccc(/C=C/C(=O)Nc2ccc(-c3nc4ccc(F)cc4s3)cc2)cc1 | 91.4%
22 | Fc1ccc(-c2nc(-c3nc4ncccc4[nH]3)cc3c2[nH]c2ccccc23)cc1F | 86.4%
23 | COC(=O)c1nc(-c2ccc(C)cc2)oc1N1CCOCC1 | 93.7%
24 | O=C1c2ccccc2-c2cn(Cc3ccccc3)c3cccc(c23)C1c1cccnc1 (stereo unspecified) | 16.3%
25 | COc1cc2c(c(O)c1Cl)C(=O)c1c(O)cc(C[C@H](C)O)cc1[C@H]2[C@H]1c2cc(C[C@H](C)O)cc(O)c2C(=O)c2c1cc(OC)c(Cl)c2O | 1.89% (active)
26 | COCCn1cc(-c2csc(-c3cn(C)c4ccc(F)cc34)n2)c2cccnc21 | 84.7%
27 | Cc1cc(Nc2ccc3c(c2)OCO3)c2cc3c(cc2n1)OCO3 | -11.9% (active)
28 | COCCOC(=O)C1=C(C)NC(=S)NC1c1ccc2c(c1)OCO2 (stereo unspecified) | 92.1%
29 | COc1cc2c(Nc3ccc(-c4ccc(N)cc4)cc3)ncnc2c(OC)c1OC | 11.7%
30 | CCCCCCCCCOc1c(OC)cc(C2CC(=O)Nc3c2c(C)nn3-c2nc3ccccc3[nH]2)cc1OC (stereo unspecified) | 9.26% (active)
31 | Cc1cc(C)c2c(=O)[nH]c(SCC(=O)Nc3cccc(S(=O)(=O)N(C)C)c3)nc2n1 | 97.2%
32 | O=C(CC(NC(=O)OCc1ccccc1)C(=O)OCc1ccccc1)OCc1ccccc1 (stereo unspecified) | 126%
33 | COc1cc(-c2nc3ccc(C)cc3[nH]2)ccc1OCc1nnc(-c2ccc(CC(C)C)cc2)o1 | 110%
34 | O=C(C[N+](=O)[O-])c1ccc(Cl)cc1 | 104%
35 | Cc1ccc(-c2nc(C#N)c(S(=O)(=O)N(C)C)o2)cc1 | 0.829% (active)
36 | C=CCn1cc(-c2nc3ccccc3s2)c2cc(-c3ccc4c5c(cccc35)C(=O)N(CCO)C4=O)ccc21 | 101%
